PI4K2A inh: inhibitors of human PI4K2A; activity change, negative = inhibition, % at 76.9 µM; Q9BTU6; purified PI4K2A, ADP-Glo luminescence, 1 h; active compounds read low; 0.13% of 420,000 active; in the data active means activity change below about -50%; inconclusive means mostly about -30% to -49%;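 further: -100% = wells without enzyme as full effect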
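ADP-Glo luminescence measured ADP generated by PI4K2A enzyme (4 ug/mL before mixing) with 1.2 mM PI substrate (pre-mix) and 300 microM ATP (pre-mix). Tris pH7.5 buffer with MgCl2, Triton X-100; 1 h reaction at ambient temperature.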
Pin1 inhibitor: blocks the human prolyl isomerase Pin1 | AID 504891 | 0.009% of 390,000 active | Pin1 FP peptide displacement, HiFluor488, 10 min | Potency, µM (top dose mostly 115 µM), without a hit: at the highest dose activity, negative = inhibition, most hits filed as inhibitors | Q13526; active means well fitted inhibition curve with a large enough effect in the polarisation, with a control signal flat, not every such curve was filed as active; inconclusive means small, poorly fitted or top-dose-only effect, or effect the other way, or a change in a side signal; inactive means no such curve, though single readings can be large or run the other way; the % refers to the polarisation; further: potency means the concentration at half of the fitted maximal effect
Target sequence (Q13526 whole entry, looked up): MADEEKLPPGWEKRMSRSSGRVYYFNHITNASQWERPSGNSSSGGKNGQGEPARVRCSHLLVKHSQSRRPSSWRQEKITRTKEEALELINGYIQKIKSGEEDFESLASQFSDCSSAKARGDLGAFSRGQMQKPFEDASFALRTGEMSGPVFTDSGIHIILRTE
GoLoco inh red: RGS12 GoLoco-Gai1 interaction inhibition; P63096; Gai1:RGS12 GoLoco peptide FP, rhodamine, 10 min; Potency, µM (series often up to 61.6 µM), for the others: at the top dose activity, negative = inhibition, actives largely listed as inhibitors; 0.44% of 230,000 active; active means well fitted inhibition curve with a large enough effect, not every such curve was filed as active; inactive means no such curve, though single readings can be large or run the other way; further: potency means the concentration at half of the fitted maximal effect; nearly all actives have a fitted effect of over 30% in size
PI5P4K alpha inh: blocks human PI5P4K alpha kinase activity | P48426 | PI5P4Kalpha enzyme, ADP-Glo luminescence, 60 min; active compounds read low | max response, % | 1.2% of 330,000 active; active means max response of -50% or lower; inconclusive means between -30% and -50%; inactive means -30% or higher; further: value at the top dose of about 77 µM
Target sequence (P48426 whole entry, looked up): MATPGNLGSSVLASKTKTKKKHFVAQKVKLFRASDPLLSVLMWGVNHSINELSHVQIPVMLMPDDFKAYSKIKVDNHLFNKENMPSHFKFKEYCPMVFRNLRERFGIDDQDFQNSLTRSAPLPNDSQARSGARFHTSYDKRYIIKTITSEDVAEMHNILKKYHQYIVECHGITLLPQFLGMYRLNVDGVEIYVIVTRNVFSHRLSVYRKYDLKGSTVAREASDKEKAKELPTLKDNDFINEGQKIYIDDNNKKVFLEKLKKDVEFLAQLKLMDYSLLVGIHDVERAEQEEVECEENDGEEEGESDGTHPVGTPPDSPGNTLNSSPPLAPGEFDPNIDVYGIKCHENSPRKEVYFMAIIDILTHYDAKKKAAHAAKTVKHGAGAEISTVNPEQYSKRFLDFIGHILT
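ADP-Glo luminescence end-point after a 60 min room-temperature kinase reaction. PI5P4Kalpha and substrate in HEPES pH 7.4 buffer with EGTA, 0.1% CHAPS and 5% DMSO; ATP at 5 microM final.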
GCN5L2 inh: blocks human GCN5L2 histone acetyltransferase; Potency, µM (series often up to 58.9 µM), without a hit: top-dose activity change, negative = inhibition, usual class: inhibitors; GCN5L2 HAT assay, ThioGlo1 CoA-SH fluorescence; Q92830; 0.21% of 390,000 active; further: potency means the concentration at half of the fitted maximal effect
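Titration-based screen in which CoA formation is detected via maleimide probe ThioGlo1 (50uM) turning fluorescent on thiol reaction; substrates H3(1-25) 75uM and acetyl-CoA 70uM, GCN5L2 20nM, 20 min incubation at room temperature.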
Tb PGK inh: blocks T. brucei phosphoglycerate kinase | P07378 | PGK/GAPDH coupled, Kinase-Glo luminescence, 60 min | Potency, µM (doses to about 57.5 µM), for the others: at the highest dose activity change, negative = inhibition, actives largely listed as inhibitors | 0.043% of 380,000 active; further: potency means the concentration at half of the fitted maximal effect; nearly all actives have a fitted effect of over 60% in size
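Luminescent ATP detection (Kinase-Glo Plus) follows a 60-minute room-temperature incubation, with wells lacking PGK as controls. Buffer: 100 mM TEA (pH 7.6), 5 mM MgCl2, 0.01% Tween-20. Coupling enzyme GAPDH (100 nM final) supplies unstable 1,3-BPG in-well.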
Active calls of the source: *; i = inactive; ? = inconclusive; . = no result given; ! = not confirmed by another sample; [ ] = dose if it differs, or a comment. This is a sample that favours compounds with a hit; in the whole collection about 1.2% have one here. Unless noted, the call rests on the fitted dose curve; in most records, active means well fitted curve in the direction sought with a large enough effect; inconclusive means small, poorly fitted or top-dose-only effect, or another doubt; inactive means no such curve, though single readings can be large; an effect the other way counts as inactive or inconclusive. Unless noted, on the % scale 0 is the no-effect control and ±100 the full control effect.

SMILES	PI4K2A inh	Pin1 inhibitor	GoLoco inh red	PI5P4K alpha inh	GCN5L2 inh	Tb PGK inh
CCOC(=O)CSc1nc(N)c(C#N)c(-c2ccc(OC)cc2)c1C#N	3.8	10.6%	.	-64.5*	-3.0%	7.9%
CNS(=O)(=O)c1cccc(C(=O)OCC(=O)c2ccc[nH]2)c1	-14.7	?	.	-61.6*	-25.6%	-14.2%
Clc1ccc(N=c2ssnc2Cl)nc1	-17.3	-2.2%	10.5%	-22.6	-1.0%	0.6%
Oc1cccc(C=NCc2ccccc2)c1O	-10.1	?	65.7%	-58.4*	-25.3%	-2.1%
N#CC1=C(N)Oc2n[nH]c(-c3ccncc3)c2C1c1ccsc1 (stereo unspecified)	-8.3	-7.6%	5.6%	.	1.3%	-1.9%
O=C(/C=C/c1ccco1)N1CCCC(c2ccccc2)C1 (stereo unspecified)	-20.2	0.1%	21.6%	-62.4*	-8.6%	.
CCOc1cccc(C(=O)NC(=S)Nc2ccc(N3CCCC3)cc2)c1	-7.0	-0.1%	4.9%	0.2	-4.0%	-2.5%
O=C1ON=C(c2ccccc2)/C1=C/c1ccc(O)c(O)c1	-4.4	-2.6%	.	-58.9*	12.1%	-2.7%
CCOc1ccc(OCC(=O)Nc2nccs2)cc1	-86.3*	0.7%	11.0%	?	10.8%	?
COc1ccc(-c2oc3cc(OC)c(OC(C)=O)c(OC)c3c(=O)c2OC)cc1OC(C)=O	.	.	1.3%	.	.	.
Cc1cc(C)n2nc3nc(N4CCCCC4)nc(-c4ccco4)c3c2n1	-22.5	?	25.3%	-55.5*	-8.2%	-3.8%
CC(C)(C)OC(=O)N[C@@H](Cc1ccccc1)c1nnc(S(=O)(=O)Cc2ccccc2)o1	.	.	17.8µM*	.	31.3%	.
N#C/C(=C\c1ccc(-c2ccccc2C(=O)O)o1)c1nc2ccccc2[nH]1	-3.0	?	.	-69.5*	3.5%	7.2%
CN(C)S(=O)(=O)c1cccc(-n2sc3ccccc3c2=O)c1	-7.1	-4.2%	14.1µM*	-91.2*	1.58µM*	-13.3%
O=C(N/N=C/c1cc(Br)c(O)c(Br)c1O)c1ccc2c(c1)OCCO2	5.4	-2.9%	.	-56.4*	-3.8%	-5.3%
Cc1cccc(Nc2nc(N)c(C#N)c(CC#N)c2C#N)c1	-4.8	48.1%	23.0%	-53.9*	-7.2%	15.5%
COc1ccc(NC(=O)CSc2ncnc3sc(C)cc23)cc1	6.9	1.4%	.	-0.1	-1.4%	-2.7%
Nc1c(-c2ccncc2)cc[nH]c1=O	.	-16.8%	.	.	.	.
OB(O)c1cc2ccccc2s1	.	-2.0%	5.1%	.	.	.
C[n+]1cnc(-c2ccccc2)cc1-c1ccccc1	1.3	4.9%	14.1µM*	-0.3	-15.8%	1.8%
O=C(O)c1cc(N/N=C/c2ccc3c(c2)OCO3)ccc1Cl	-11.7	-11.9%	5.7%	-53.1*	1.9%	-8.5%
Cc1ccc(C(=O)N(Cc2ccc3c(c2)OCO3)Cc2nc3ccccc3c(=O)[nH]2)cc1	-4.7	-11.8%	6.4%	.	?	-7.5%
COc1ccc(/C=C2\C(=O)ON=C2c2ccccc2)cc1	-1.4	-10.2%	.	-52.8*	-12.6%	-1.5%
O=C(N/N=C/c1cc(Br)c(Br)o1)c1ccc2c(c1)OCCO2	-12.6	29.7%	58.3%	-56.8*	-13.9%	-8.0%
O=C(N/N=C/c1ccc2c(c1)OCO2)c1ccc2c(c1)OCCO2	-4.7	-2.6%	5.6%	0.1	-2.4%	i
SMILES	PI4K2A inh	Pin1 inhibitor	GoLoco inh red	PI5P4K alpha inh	GCN5L2 inh	Tb PGK inh
O=C(/C=C/c1ccc(OCCCF)cc1)NCc1ccc(Cl)cc1	5.4	-0.2%	5.0%	1.8	3.55µM*	-4.7%
O=C(N/N=C/C=C/c1ccco1)c1cnccn1	-9.4	-14.0%	-4.7%	-1.5	-13.3%	-2.5%
CCN(CC)c1ccc(C=C2C(=O)OC3(CCCCC3)OC2=O)cc1	-6.7	?	239.3%	-1.4	-19.2%	-10.1%
CCOC(=O)c1c(C)[nH]c(C)c1C(=O)COC(=O)c1cccc(S(=O)(=O)NC)c1	-1.4	3.2%	10.9%	2.8	-6.2%	2.7%
C/C(C/C(C)=C1/SC(=S)NC1=O)=C1\SC(=S)NC1=O	-6.1	.	9.5%	-105.1*	-26.0%	?
Cc1cccc(NC(=O)CC2C(=O)OCCN2Cc2ccccc2)c1 (stereo unspecified)	0.0	-1.0%	.	.	-2.4%	-10.5%
N#CC1(NC(=O)COC(=O)CNC(=O)c2sc3ccccc3c2Cl)CCCCC1	-7.7	-0.3%	.	-3.5	1.3%	-3.4%
Cc1ccc(S(=O)(=O)N2CCN(C(=O)COC(=O)c3ccccn3)CC2)c(C)c1	0.1	3.0%	.	-4.0	-0.6%	-6.1%
CNCc1ccccc1Sc1cc(O)ccc1O	-8.6	?	4.47µM*	?	-13.0%	-6.3%
NNc1cc([N+](=O)[O-])cc2c1C(=O)N(Cc1ccccc1)S2=O (stereo unspecified)	-7.7	?	-15.3%	-65.8*	?	-7.7%
O=C1ON=C(c2ccccc2)/C1=C/c1ccc(OS(=O)(=O)c2ccccc2)cc1	1.0	?	-7.8%	-69.0*	?	-5.0%
COC(=O)[C@]1(Sc2ccccc2)CC(=O)N[C@@H]1c1ccccc1	1.4	.	.	-6.6	.	.
O=C(NCc1ccco1)C1Cc2ccccc2CN1S(=O)(=O)c1ccccc1F (stereo unspecified)	-18.3	?	.	-61.5*	.	-15.7%
CCCCC1=CC2=CC(=O)C(C)(OC(=O)c3cccs3)C(=O)C2=CO1 (stereo unspecified)	-17.1	?	22.8%	-86.5*	.	2.5%
COc1cc(/C=C2/C(=O)NN(c3ccc(F)cc3)C2=O)cc(Cl)c1O	-0.5	43.1%	.	?	-5.1%	-6.6%
CC(C)S(=O)(=O)C1=NSC2=NC(=O)/C(=C\c3ccc(-c4ccccc4)o3)C(=N)N21	-1.7	?	6.8%	-101.9*	-28.6%	-5.2%
O=C(O)c1ccc2nc(-c3cc4cccc(O)c4oc3=O)[nH]c2c1	-53.6*	.	.	.	-20.4%	.
CCOc1ccc(/C=N/NC(=O)c2[nH]ncc2Br)c(O)c1	-74.9*	3.3%	8.5%	?	-8.5%	?
O=C(N1CCCCCC1)N1CCN(S(=O)(=O)c2cccc([N+](=O)[O-])c2)CC1	-14.0	-9.9%	.	4.6	.	5.0%

Bioassay records deposited in PubChem BioAssay by National Center for Advancing Translational Sciences (NCATS).
